Test results as given in PubChem BioAssay (Tox21).
Results filed as inconclusive are left out. Calls of active or inactive are those of the source. Unless noted, calls follow the shape of the dose curve; as a rule, active = well fitted curve in the direction sought with a large enough effect in the repeat runs; inconclusive = weak or mixed curves; inactive = no such curve, though single readings can be large; an effect the other way counts as inactive or inconclusive.

What was measured:
[1] = qHTS assay to identify small molecule antagonists of the estrogen related receptor (ERR) signaling pathway from Tox21 library - cell viability counter screen (AID 1224834); also: nearly all actives have a fitted effect of over 30% in size; also: potency is read from the fitted curve at half-maximal effect
Method in brief: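 In this quantitative HTS format, ERR cells receive compounds in DMSO and are incubated for 17.5 h at 37 C. Live-cell protease activity is then detected with CellTiter-Fluor.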

[2] = target: Luciferin 4-monooxygenase (Photinus pyralis) (UniProt P08659); test: qHTS assay to identify small molecule inhibitors of firefly luciferase (AID 1224835); also: nearly all actives have a fitted effect of over 25% in size
Sequence of Luciferin 4-monooxygenase (Photinus pyralis) (P08659 whole entry, looked up): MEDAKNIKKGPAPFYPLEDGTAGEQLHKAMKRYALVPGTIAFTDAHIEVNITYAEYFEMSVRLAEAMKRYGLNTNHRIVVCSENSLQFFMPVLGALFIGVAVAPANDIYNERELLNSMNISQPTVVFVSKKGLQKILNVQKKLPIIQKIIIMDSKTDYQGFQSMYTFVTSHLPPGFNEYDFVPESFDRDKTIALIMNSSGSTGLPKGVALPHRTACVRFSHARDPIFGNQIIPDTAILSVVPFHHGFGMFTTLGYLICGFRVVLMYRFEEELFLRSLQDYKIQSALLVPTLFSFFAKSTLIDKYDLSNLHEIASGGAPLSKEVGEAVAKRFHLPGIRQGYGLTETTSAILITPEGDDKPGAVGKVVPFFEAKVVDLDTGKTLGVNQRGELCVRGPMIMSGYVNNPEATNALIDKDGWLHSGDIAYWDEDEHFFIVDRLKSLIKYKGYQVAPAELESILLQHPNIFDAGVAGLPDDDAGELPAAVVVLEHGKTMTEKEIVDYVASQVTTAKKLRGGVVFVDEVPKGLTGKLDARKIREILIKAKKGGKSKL
Method in brief: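 Inhibition of purified Photinus luciferase is measured by luminescence. Substrate levels (D-luciferin, ATP) sit at their KM values. Each compound is tested in a concentration series.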

[3] = target: Nuclear receptor subfamily 1 group I member 3 (Homo sapiens) (UniProt Q14994); test: qHTS assay to identify small molecule antagonists of the constitutive androstane receptor (CAR) signaling pathway (AID 1224838); also: nearly all actives have a fitted effect of over 40% in size
Sequence of Nuclear receptor subfamily 1 group I member 3 (Homo sapiens) (Q14994 whole entry, looked up): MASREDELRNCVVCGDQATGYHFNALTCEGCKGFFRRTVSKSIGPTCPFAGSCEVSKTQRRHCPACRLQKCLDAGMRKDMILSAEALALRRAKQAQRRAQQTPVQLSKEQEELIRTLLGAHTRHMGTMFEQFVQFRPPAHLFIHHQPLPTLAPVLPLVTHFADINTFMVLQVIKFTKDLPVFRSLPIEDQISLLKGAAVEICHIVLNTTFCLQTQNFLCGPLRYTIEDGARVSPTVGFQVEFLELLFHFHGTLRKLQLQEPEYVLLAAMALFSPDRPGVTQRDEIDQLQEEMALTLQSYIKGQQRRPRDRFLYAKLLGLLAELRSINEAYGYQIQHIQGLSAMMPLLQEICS
Method in brief: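 CITCO-stimulated (50 nM final) HepG2 cells stably transfected with hCAR and CYP2B6-2.2kb luciferase were exposed to compounds at 15 concentrations for 24 h at 37 C/5% CO2. A luciferase reagent was added and luminescence recorded after 30 min.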

[4] = target: Nuclear receptor subfamily 1 group I member 3 (Homo sapiens) (UniProt Q14994); test: qHTS assay to identify small molecule agonists of the constitutive androstane receptor (CAR) signaling pathway (AID 1224839); also: nearly all actives have a fitted effect of over 15% in size; also: potency is read from the fitted curve at half-maximal effect;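 as to activation: HepG2 cells stably carrying human CAR and a CYP2B6 luciferase reporter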
Method in brief: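 HepG2 cells stably expressing hCAR and a CYP2B6-2.2kb luciferase reporter were treated with compounds at 15 concentrations plus 0.75 uM PK11195 (final) for 24 h at 37 C; luminescence was read after ONE-Glo addition.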

[5] = qHTS assay to identify small molecule antagonists of the estrogen related receptor signaling pathway with the pleiotropic PPARgamma coactivator (PGC) from Tox21 10K library - cell viability counter screen (AID 1224840; active = well fitted cell-killing curve with a large enough effect in the repeat runs, not every such curve was filed as active; also: nearly all actives have a fitted effect of over 40% in size)
Method in brief: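 Viability counter screen, PGC/ERR cells: 17.5 h compound exposure at 37 C, CellTiter-Fluor fluorescence endpoint.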

[6] = qHTS assay to identify small molecule antagonists of the estrogen related receptor signaling pathway with the pleiotropic PPARgamma coactivator (PGC) from Tox21 10K library (AID 1224841; call rule not given here; also: actives are mostly falling curves and most rising ones were filed inactive; nearly all actives have a fitted effect of over 50% in size)
Method in brief: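 In the PGC/ERR line, DMSO solutions of test chemicals are pin-delivered to 2,000 cells/well six hours after dispensing. Following eighteen hours' incubation, One-Glo reagent is added and luminescence recorded.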

[7] = qHTS assay to identify small molecule agonists of the estrogen related receptor signaling pathway with the pleiotropic PPARgamma coactivator (PGC) from Tox21 10K library (AID 1224842); also: nearly all actives have a fitted effect of over 15% in size
Method in brief: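 Luminescence from One-Glo (30 min, room temperature) measured after PGC/ERR cells had 18 h at 37 C with pinned compound (23 nL in DMSO). Cells had been seeded at 2,000 per well and pre-incubated 6 h.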

[8] = target: Thyrotropin receptor (Homo sapiens) (UniProt P16473); test: qHTS assay to identify small molecule agonists of the thyroid stimulating hormone receptor (TSHR) signaling pathway (AID 1224843; calls by dose curve; also: nearly all actives have a fitted effect of over 45% in size)
Sequence of Thyrotropin receptor (Homo sapiens) (P16473 whole entry, looked up): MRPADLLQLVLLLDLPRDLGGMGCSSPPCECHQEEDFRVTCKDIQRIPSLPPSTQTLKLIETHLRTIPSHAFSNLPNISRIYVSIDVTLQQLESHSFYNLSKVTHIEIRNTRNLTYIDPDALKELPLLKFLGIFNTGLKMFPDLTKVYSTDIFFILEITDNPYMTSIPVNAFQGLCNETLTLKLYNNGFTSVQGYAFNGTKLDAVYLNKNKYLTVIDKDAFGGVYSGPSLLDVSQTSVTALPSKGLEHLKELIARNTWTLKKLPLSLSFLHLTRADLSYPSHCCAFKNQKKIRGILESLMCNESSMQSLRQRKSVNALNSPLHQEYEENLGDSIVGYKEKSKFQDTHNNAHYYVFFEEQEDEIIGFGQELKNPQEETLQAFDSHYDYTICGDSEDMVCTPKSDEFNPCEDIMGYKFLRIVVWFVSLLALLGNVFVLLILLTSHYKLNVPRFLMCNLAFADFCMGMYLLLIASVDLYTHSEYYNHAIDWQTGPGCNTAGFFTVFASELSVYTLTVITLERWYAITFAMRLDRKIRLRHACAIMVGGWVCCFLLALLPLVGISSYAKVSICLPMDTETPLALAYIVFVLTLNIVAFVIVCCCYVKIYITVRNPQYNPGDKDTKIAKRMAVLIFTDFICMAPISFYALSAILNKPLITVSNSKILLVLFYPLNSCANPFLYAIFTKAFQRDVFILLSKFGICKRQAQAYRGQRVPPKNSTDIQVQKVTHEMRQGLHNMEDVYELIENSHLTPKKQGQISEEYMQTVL
Method in brief: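 Agonist activity read as cAMP rise via d2/cryptate HTRF competition, 1 h room-temperature detection, in HEK293 cells expressing TSHR. Fifteen-point titrations, each run in triplicate, with a 30 min room-temperature incubation beforehand.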

[9] = qHTS assay to identify small molecule agonists of the hypoxia (HIF-1) signaling pathway - cell viability counter screen (AID 1224844; calls by dose curve; also: nearly all actives have a fitted effect of over 50% in size)
Method in brief: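 Same wells as the HIF-1 reporter screen; ME-180 cells carrying HRE-bla, 17 hr treatment at 37C; CellTiter-Glo luminescence read after 30 min at room temperature.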

[10] = qHTS assay to identify small molecule agonists of H2AX (AID 1224845; active = well fitted activation curve with a large enough effect in the signal ratio in the repeat runs, not every such curve was filed as active; the % refers to the signal ratio)
Method in brief: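 Phospho-H2AX Ser139 measured by HTRF (ex 320 nm; em 665 and 620 nm) after 24 hr antibody incubation. Compounds, 15 concentrations, 0.76% DMSO, were applied to CHO-K1 cells for 3hr at 37C before lysis.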

[11] = qHTS assay to identify small molecule agonists of the hypoxia (HIF-1) signaling pathway (AID 1224846; active = well fitted activation curve with a large enough effect in the signal ratio in the repeat runs, not every such curve was filed as active; the % refers to the signal ratio)
Method in brief: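 In ME-180 cells bearing an HRE-bla construct, 17 h treatment with DMSO-dissolved compounds at 37C was followed by CCF4-AM loading to quantify reporter induction.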

[12] = qHTS assay to identify small molecule agonists of H2AX - cell viability counter screen (AID 1224847; calls by dose curve; also: top concentration of the series differs between compounds; nearly all actives have a fitted effect of over 30% in size)
Method in brief: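 Wild-type CHO-K1 cells (10% FBS medium) were plated overnight at 37C, exposed to compounds at 15 concentrations for 3 hr at 37C (0.76% DMSO final), and viability was read as CellTiter-Glo luminescence after 30 min at room temperature.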

[13] = qHTS assay to identify small molecule antagonists of the estrogen related receptor (ERR) signaling pathway from Tox21 library (AID 1224848); also: nearly all actives have a fitted effect of over 50% in size
Method in brief: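 Luciferase luminescence (ONE-Glo, 30 min room temperature) was the read-out. Cells of the NTP-supplied ERR line, 2,000 per well, were given 6 h at 37 C before compound addition in DMSO and 18 h exposure at 37 C.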

[14] = qHTS assay to identify small molecule agonists of the estrogen related receptor (ERR) signaling pathway from Tox21 library (AID 1224849; calls by dose curve; also: nearly all actives have a fitted effect of over 15% in size); settings: ERR reporter cell line, ONE-Glo luciferase, 18 h; at 92.4 µM (top of the series) unless noted
Method in brief: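 Reporter cells (ERR, NTP source) treated with Tox21 10K compounds 18 h, 37 C. Readout: ONE-Glo luminescence, 30 min RT.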

[15] = qHTS RealTime-Glo MT Cell Viability Assay in HepG2 cells - 24 hour (AID 1224867); also: nearly all actives have a fitted effect of over 50% in size
Method in brief: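 HepG2 cells were seeded at 600 cells/well together with NanoLuc luciferase and a cell-permeant prosubstrate, preincubated 5 h at 37 C/5% CO2, then pin-dosed with compounds in DMSO. Nonlytic luminescence from viable cells was read at each time point.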

[16] = A CellTox Green Cytotoxicity Assay to monitor cytotoxicity in HEK293 cells - 0 hour (AID 1224869); also: nearly all actives have a fitted effect of over 50% in size
Method in brief: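 Homogeneous no-lysis format: HEK293 cell suspension mixed with CellTox Green reagent, seeded, incubated 5 h at 37 C/5% CO2, then dosed by pintool with compound in DMSO.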

[17] = qHTS RealTime-Glo MT Cell Viability Assay in HEK293 cells - 32 hour (AID 1224868)
Method in brief: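 HEK293 cells were seeded at 600 cells/well together with NanoLuc luciferase and cell-permeant prosubstrate, preincubated 5 h at 37 C/5% CO2, then given compound in DMSO by pintool. Luminescence from viable-cell prosubstrate reduction was read repeatedly over 40 h.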

[18] = qHTS assay to identify small molecule agonists of the constitutive androstane receptor (CAR) signaling pathway - cell viability counter screen (AID 1224836); also: nearly all actives have a fitted effect of over 45% in size
Method in brief: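 HepG2 cells stably carrying hCAR and a CYP2B6-2.2kb reporter were plated 4 h, then given compounds at 15 concentrations plus PK11195 (final 0.75 uM). After 23 h at 37 C, viability was read by CellTiter-Fluor fluorescence.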

[19] = qHTS assay to identify small molecule antagonists of the constitutive androstane receptor (CAR) signaling pathway - cell viability counter screen (AID 1224837); also: nearly all actives have a fitted effect of over 45% in size
Method in brief: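 In quantitative HTS format, compounds at 15 concentrations were applied to HepG2 cells double-transfected with hCAR and CYP2B6-2.2kb under 50 nM CITCO stimulation; live-cell protease activity was read after 23 hr via CellTiter-Fluor.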
% is scaled to controls: 0 for no effect and ±100 for the full control effect.

Cc1nc2n(c(=O)c1CCN1CCC(c3noc4cc(F)ccc34)CC1)CCC[C@H]2O
inactive: viability change, negative = cytotoxic [1] 0.131% [at 19 µM] | activity change, negative = inhibition [2] 0.0649% [at 23.6 µM] | activity, negative = inhibition [3] 20.8% [at 19 µM] | activation [4] -1.43% [at 19 µM] | viability change, negative = cytotoxic [5] 11.2% [at 19 µM] | activity, negative = inhibition [6] -0.225% [at 19 µM] | activation [7] -0.0623% [at 19 µM] | activation [8] -7.95% [at 19 µM] | activity change, negative = cytotoxicity [9] 1.15% [at 15.8 µM] | activation (H2AX phosphorylation) [10] -1.87% [at 31.6 µM] | activation [11] -0.458% [at 15.8 µM] | activity change, negative = cytotoxicity [12] -0.277% [at 31.6 µM] | activity, negative = inhibition [13] 3.9% [at 19 µM] | activity change, positive = activation [14] 2.19% [at 19 µM] | activity change, negative = cytotoxicity [15] 1.28% [at 15.8 µM] | cytotoxicity [16] 0.136% [at 15.8 µM]

O=C(CCN1CCN(CCO)CC1)N1c2ccccc2Sc2ccc(C(F)(F)F)cc21
inactive: Potency [1] | Potency [2] | Potency [4] | outcome [5] | Potency [8] | outcome [9] | outcome [10] | outcome [11] | Potency [12] | outcome [15] | Potency [17] | outcome [16]

O=P(O)(O)OP(=O)(O)O
inactive: Potency [1] | Potency [18] | Potency [19] | outcome [3] | Potency [4] | outcome [5] | Potency [8] | outcome [9] | outcome [10] | Potency [12] | outcome [15] | Potency [17] | outcome [16]

CCN(C)C(=O)Oc1cccc([C@H](C)N(C)C)c1
inactive: Potency [1] | Potency [2] | Potency [19] | outcome [3] | Potency [4] | outcome [5] | Potency [8] | outcome [9] | outcome [10] | Potency [12] | outcome [15] | Potency [17] | outcome [16]

Nc1nnc(-c2cccc(Cl)c2Cl)c(N)n1
inactive: Potency [1] | Potency [2] | Potency [19] | outcome [5] | Potency [8] | outcome [9] | outcome [10] | Potency [12] | outcome [16]

Cc1cc2cc3c(C)cc(=O)oc3c(C)c2o1
active: Potency [4] 11.9 µM
inactive: Potency [1] | Potency [18] | Potency [19] | outcome [3] | outcome [5] | Potency [6] | outcome [7] | Potency [8] | outcome [9] | Potency [12] | Potency [13] | activity change, positive = activation [14] 7.29% [at 42.5 µM] | outcome [15] | Potency [17] | outcome [16]

CC(=O)Nc1ccc(S(=O)(=O)Nc2ccc([N+](=O)[O-])cc2)cc1
active: Potency [1] 23.7 µM
inactive: Potency [2] | Potency [4] | Potency [8] | outcome [9] | outcome [10] | Potency [12] | outcome [15] | Potency [17] | outcome [16]

CC1=C(C(=O)O)N2C(=O)[C@@H](NC(=O)[C@H](N)c3ccc(O)cc3)[C@H]2SC1
inactive: Potency [1] | Potency [18] | Potency [19] | outcome [3] | Potency [4] | Potency [8] | outcome [9] | outcome [10] | Potency [12] | outcome [15] | Potency [17] | outcome [16]

CC(C)CCCC(C)(C)O
inactive: Potency [1] | Potency [2] | Potency [19] | outcome [3] | Potency [4] | outcome [5] | Potency [8] | outcome [9] | outcome [10] | outcome [11] | Potency [12] | outcome [15] | Potency [17] | outcome [16]

O=C(O)c1ccc(Cl)cc1Cl
inactive: Potency [1] | Potency [2] | Potency [19] | outcome [5] | Potency [8] | outcome [9] | outcome [10] | outcome [11] | Potency [12] | outcome [15] | Potency [17] | outcome [16]
